Sampled rows, rich in hits. Any-hit rate of the full collection: about 7.9%.
Lassa entry inh: blocks Lassa virus binding to or entry into cells. Lassa virus pseudotype entry inhibition, cell reporter. Potency, µM (highest dose often 37.9 µM), for inactives: at the highest dose activity change, negative = inhibition, most hits filed as inhibitors. 300,000 compounds, 1.2% hits. AID 540256; calls by dose curve; tested in HEK293 cells; note: potency is the fitted concentration of half-maximal effect; nearly all actives have a fitted effect of over 50% in size
FMDV antiviral: foot and mouth disease virus antiviral activity; FMDV antiviral cell-based qHTS; Potency, µM (titrated, usually from 57.9 µM), without a hit: top-dose activity change, negative = inhibition, most hits filed as inhibitors; 410,000 compounds, 1.2% hits; calls by dose curve; tested in HEK293T cells; note: read-out not given here; potency is the fitted concentration of half-maximal effect; nearly all actives have a fitted effect of over 45% in size
MARV entry inh: blocks Marburg virus binding to or entry into cells | Marburg virus pseudotyped entry inhibition, cell reporter | Potency, µM (doses to about 37.8 µM), for inactives: top-dose activity change, negative = inhibition, actives largely listed as inhibitors | 300,000 compounds, 1.8% hits; calls by dose curve; tested in HEK293 cells; note: potency is the fitted concentration of half-maximal effect
HCV inhibitor: inhibitors of hepatitis C virus infection | Huh7.5.1 HCVcc-Cre infection, luciferase reporter, 44 h | AID 651820 | 340,000 compounds, 3.4% hits | Potency, µM (top dose mostly 41.8 µM), for the others: top-dose activity change, negative = inhibition, most hits filed as inhibitors; active = well fitted inhibition curve with a large enough effect; inconclusive = small, poorly fitted or top-dose-only effect, or another doubt; inactive = no such curve, though single readings can be large or run the other way; note: potency is the fitted concentration of half-maximal effect
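Infectious HCV cell culture screen: compound-treated cells (1,000/well, pre-plated 4 h) are infected with HCVcc-Cre at roughly 0.5 moi and grown 44 h. Infection is quantified by luciferase signal after 15 min substrate incubation at room temperature.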
HCMV inh: blocks human cytomegalovirus replication; HFF cells, HCMV-luciferase reporter, 72 h; stronger effect = lower value; activity change, negative = inhibition, % at 57.5 µM; 410,000 compounds, 4.5% hits; in the data active = activity change below about -60%; inconclusive = no clear call, values can overlap the other calls; inactive = above about -39%
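Two-dose cell screen: HFF monolayers treated with compounds and infected with luciferase-expressing HCMV at 1 PFU/cell, 72 h at 37C, then lysed for luciferase measurement.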
Starred values were filed as active, the others as inactive; u = inconclusive; x = no result shown; ! = not active in a repeat; [ ] = dose if it differs, or a comment. % is set by controls: 0 for no effect and ±100 for the full control effect.

SMILES	Lassa entry inh	FMDV antiviral	MARV entry inh	HCV inhibitor	HCMV inh
CC1CN(C(=O)c2cc(S(=O)(=O)N(C)c3ccc(F)cc3)ccc2Cl)CC(C)O1 (centres undefined)	u	-30%	u	10µM*	-29
O=C(Nc1cccc(Cl)c1)c1c(NC(=O)C(F)(F)F)sc2c1CCCC2	u	u	x	x	-105*
CCC(C(=O)Nc1cccc(S(=O)(=O)N(C)c2ccccc2)c1)c1ccccc1 (centres undefined)	11µM*	0%	u	u	-2
CC(=O)Nc1ccc(Nc2cc3[nH]c(-c4cccc(F)c4)cc3cn2)cc1	x	x	x	x	-34
Cc1oc(-c2ccccc2)cc1C(=O)NCc1ccncc1	x	-26%	x	-16%	15
O=C(Nc1ccc(C(F)(F)F)cc1)c1cccnc1N1CCOCC1	-7%	-9%	u	1%	-12
O=C(C1=C(c2ccccc2)C(=O)c2ccccc2C1=O)c1ccccc1	2.6µM*	10µM*	u	10µM*	-99*
Cn1nnnc1N=N/C(=N/Nc1ccccc1)c1ccccc1	u	-6%	1µM*	4µM*	-86*
CC1(C)S[C@@H]2[C@H](NC(=O)[C@H](N)c3ccc(O)cc3)C(=O)N2[C@H]1C(=O)O	-22%	-11%	9%	u	-40
CC(=O)c1sc(NC(=O)CCS(=O)(=O)c2ccc(Cl)cc2)nc1C	u	-12%	u	1.1µM*	1
Cc1cccc(CSc2nc(N)c(C#N)c(-c3cccs3)c2C#N)c1	-21%	u	u	11µM*	-35
CC(=O)N1c2ccccc2[C@H](C)[C@H]1C	x	10%	x	4%	28
Cc1ccccc1Nc1nnc(-c2ccc(C)c(S(=O)(=O)NCC3CCCO3)c2)c2ccccc12 (centres undefined)	-5%[46.1 µM]	20%	u	x	-76*
C=CC[C@@H](CC(=O)N(CCO)Cc1ccccc1)C(=O)NC[C@H](OC(=O)[C@@H](CC=C)Cc1ccc(F)cc1)c1ccccc1	x	14µM*	x	u	-1
Cc1cccc(C)c1NC(=O)COc1ccccc1C(=O)Nc1ccc(Br)cn1	13%	6%	u	3%	-65*
OC1CCN(Cc2ccc3c(c2)CN(Cc2ccc(Oc4ncccn4)cc2)CCO3)CC1	x	-6%	x	x	x
O=C1NCCOC(=O)[C@@H](Cc2ccc(F)cc2)CC/C=C/C[C@H]1CC(=O)N(CCO)Cc1ccccc1	x	u	x	11µM*	-33
COc1cccc(C(=O)N2CCN(CCc3ccncc3)CC2)c1	-5%[46.1 µM]	-7%	19%[46.1 µM]	x	-9
CCCOc1ccc(C(=O)NNC(=S)NC(=O)c2ccccc2)cc1	x	u	x	u	-86*
COC(=O)c1ccc(Cl)cc1NC(=O)N(C)CCc1c(C)nn(C)c1C	-8%[46.1 µM]	16%	x	x	-7
COc1cc(Cl)c(NS(=O)(=O)c2cc(-c3cc(C)no3)ccc2OC)c(OC)c1	-7%[46.1 µM]	37%	x	x	-3
O=S(=O)(c1ccc(SCCOc2ccc(F)cc2)nc1)N1CCCC1	x	u	x	16µM*	u
COCCNC(=S)N/N=C(\C)CCc1ccc2c(c1)OCO2	-2%[46.1 µM]	-1%	5%[46.1 µM]	-20%	-67*
CCN1C(=O)c2ccccc2Sc2ccc(C(=O)NC(C)C)cc21	x	-8%	x	7%	-101*
CCOC(=O)N1CCN(C(=O)c2ccc3c(c2)sc2nc(-c4ccc(OC)cc4)cn23)CC1	-28%	-11%	u	14µM*!	x
SMILES	Lassa entry inh	FMDV antiviral	MARV entry inh	HCV inhibitor	HCMV inh
CCCCN(C)Cc1c(C(=O)N2CCc3ccccc3C2)nc2ccc(Cl)cn12	-7%[46.1 µM]	-28%	u	-1%	-14
COc1cccc(C(=O)Nc2ccc(N3CCN(C(=O)c4cccs4)CC3)cc2)c1	u	32µM*	u	u	-25
COc1ccc(NC(=O)c2oc3ccccc3c2NC(=O)c2cc(=O)c3c(C)cc(C)cc3o2)cc1	2%[46.1 µM]	-15%	-4%[46.1 µM]	x	4
C#CCN(C[C@@H]1[C@@H](OC(=O)NCc2ccccc2F)[C@@H](OC(=O)NCc2ccccc2F)Cn2c(=O)n(CCCCCC)c(=O)n21)S(=O)(=O)c1ccc(C)cc1	x	-9%	x	x	-15
c1ccc(-c2nn3cnnc3c3ccccc23)cc1	x	-18%	x	u	5
Cc1nc(C)c(C(=O)N/N=C/c2c[nH]c3ccccc23)s1	-15%	-2%	u	1%	x
Cc1ccc(C(=O)N2c3ccccc3N(Cc3ccccc3)C(=O)C2(C)C)cc1	u	x	u	11µM*	-93*
Cc1ccc(NC(=O)CCNC(=O)c2ccc([N+](=O)[O-])cc2)cc1S(=O)(=O)N(C)C	u	28µM*	10µM*	u	u
C#CCOc1c(Br)cc(C2C(C(=O)OC)=C(C)NC3=C2C(=O)c2ccccc23)cc1OCC (centres undefined)	-13%[46.1 µM]	u	u	x	-63*
CCOc1cc(C(=O)N/N=C/C(Br)=C/c2ccccc2)cc(OCC)c1OCC	u	-15%	u	u	-76*
COc1ccc(NC(=O)c2ccc(OC(=S)N(C)c3ccc(OC)cc3)cc2)cc1	-11%	-23%	u	-11%	-10
Cc1cccc(-n2ncc3c(N4CCCC4)ncnc32)c1	u	x	u	u	-2
COc1nc(C)ccc1-c1noc(-c2cccs2)n1	-29%	13%	11µM*	u	7
CN1CCC(=C2c3ccccc3CC(=O)c3sccc32)CC1	u	u	u	u	-65*!
O=c1c2ccccc2oc2ccc(-c3ccc4cc[nH]c4c3)cc12	x	-14%	x	16µM*	x
CCc1ccc(NC(=O)Cn2c(=O)n(Cc3nc(-c4ccccc4)no3)c(=O)c3cc4c(cc32)OCO4)cc1	7%[46.1 µM]	-1%	x	x	-19
Cc1ccc2c(c1)N(C(=O)CCC(=O)N1CCN(c3ccccn3)CC1)CC(C)O2 (centres undefined)	x	-8%	x	-10%	-71*
O=C1CC(C(=O)N2CCCC(c3nc(-c4ccncc4)ncc3-c3ccccc3)C2)C2(CCCCC2)O1 (centres undefined)	x	-4%	x	x	x
Cc1cccc2nc3ccccc3cc12	11%	46%	1%	-25%	-24
Cc1ccc2cc(NC(=O)Cc3ccccc3)ccc2n1	x	71%	x	-2%	88
CCOC(=O)N1CCN(C(=O)CSCC(=O)Nc2nc(-c3cccs3)cs2)CC1	-6%	14µM*	0%	13µM*	29
CCOC(=O)C1CCN(c2ncnc3c2c(-c2ccccc2)cn3-c2ccc(Cl)cc2)CC1	4%[46.1 µM]	-13%	x	x	-2
CCOC(=O)c1c(NC(=O)COC(=O)c2cccnc2OCC)sc(C(=O)N(CC)CC)c1C	u	16µM*	u	u	21
COc1ccc(/C=C/C(=O)CC(=O)/C=C/c2cccc(O)c2OC)cc1O	x	-3%	x	x	x

Screens: PubChem BioAssay, National Center for Advancing Translational Sciences (NCATS)
